An excerpt weighted towards active compounds, which were near 11% of everything screened.
Pf growth 96h = inhibits malaria parasite growth, 96 h | P. falciparum luciferase reporter growth, 96 h | Potency, µM (doses to about 28.7 µM), without a hit: top-dose activity change, negative = inhibition, actives largely listed as inhibitors | 320,000 tested, 6.9% active; also: % is scaled to controls: 0 for no effect and ±100 for the full control effect
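Two parasite generations (96 h, 37 C, 5% CO2) of compound exposure in infected erythrocytes (0.05% parasitemia, 2% hematocrit). Luciferase-reporter P. falciparum; decreased luminescence indicates inhibited growth, aimed at apicoplast-acting delayed death.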
HCV inhibitor = HCV inhibition. Potency, µM (series often up to 41.8 µM), without a hit: top-dose activity change, negative = inhibition, usual class: inhibitors. Huh7.5.1 HCVcc-Cre infection, luciferase reporter, 44 h. AID 651820. 340,000 tested, 3.4% active; also: % is scaled to controls: 0 for no effect and ±100 for the full control effect
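Infectious HCVcc-Cre (~0.5 moi) was added to cells just after compound, with cells seeded 4 h earlier at 1,000 per well. Luciferase activity after 44 h culture reported infection; substrate was incubated 15 min at room temperature before reading.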
Pf growth 48h = P. falciparum growth inhibition at 48 hours (one generation) | P. falciparum luciferase growth in erythrocytes, 48 h | Potency, µM (series often up to 28.7 µM), inactives show at the highest dose activity change, negative = inhibition, hits mostly inhibitors | 310,000 tested, 5.9% active; also: % is scaled to controls: 0 for no effect and ±100 for the full control effect
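Erythrocytes infected with P. falciparum carrying an integrated firefly luciferase reporter (2% hematocrit, 0.1% parasitemia final) were exposed to compounds in RPMI 1640 with 0.5% Albumax at 37 C, 5% CO2. Growth inhibition was scored as reduced luminescence.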
Vaccinia Venus = vaccinia inhibition (Venus reporter); Vaccinia virus Venus reporter expression, fluorescence; Potency, µM (doses to about 36.5 µM), without a hit: top-dose activity change, negative = inhibition, usual class: inhibitors; 330,000 tested, 0.46% active; calls by dose curve; tested in A549 cells; also: % is scaled to controls: 0 for no effect and ±100 for the full control effect; nearly all actives have a fitted effect of over 30% in size
NS1 function inh = blocks influenza NS1 protein function; AID 2326; Potency, µM (series often up to 46.1 µM), inactives show top-dose activity, positive = more growth; 270,000 tested, 0.4% active; calls by dose curve; also: actives are rising curves; nearly all actives have a fitted effect of over 50% in size
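Growth recovery, yeast-based: influenza A NS1 expressed in S. cerevisiae causes slow growth, and suppressors are detected by OD600. The parent strain without NS1 is used as positive control.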
VACV mCherry inh = inhibitors of vaccinia virus infection (mCherry reporter signal). Vaccinia virus mCherry reporter infection, fluorescence. Potency, µM (series often up to 36.5 µM), without a hit: top-dose activity change, negative = inhibition, most hits filed as inhibitors. 310,000 tested, 0.63% active; calls by dose curve; tested in A549 cells; also: % is scaled to controls: 0 for no effect and ±100 for the full control effect; nearly all actives have a fitted effect of over 35% in size
Numbers without * were called inactive; i = inactive; ? = inconclusive; / = no result given; ! = not confirmed by another sample; [ ] = remark or other dose. Unless noted, calls follow the shape of the dose curve; as a rule, active = well fitted inhibition curve with a large enough effect; inconclusive = small, poorly fitted or top-dose-only effect, or another doubt; inactive = no such curve, though single readings can be large or run the other way. Potency is read from the fitted curve at half-maximal effect.

SMILES	Pf growth 96h	HCV inhibitor	Pf growth 48h	Vaccinia Venus	NS1 function inh	VACV mCherry inh
O=C(/C=C/c1c(F)cccc1Cl)Nc1ncccn1	?	4.5%	204.0%	-5.2%	-21.0%	-21.2%
O=C(O)C1CCN(c2ccc(S(=O)(=O)N3CCCCC3)cc2[N+](=O)[O-])CC1	-2.6%	4.0%	-24.1%	6.7%	/	-10.3%
CCCOc1ccc(Cc2c(COCC)[nH]c(=S)[nH]c2=O)cc1	5.6%	-4.7%	-2.3%	-2.2%	3.3%	-3.5%
CCN(CC)S(=O)(=O)c1cccc(C(=O)NC(Cc2c[nH]c3ccccc23)c2nnc3n2CCCCC3)c1 (stereo unspecified)	10.4µM*	9.6%	?	/	0.1%	/
O=S(=O)(/N=C(/Nc1cccc2ccccc12)c1ccccc1)c1ccc(Br)cc1	4.15µM*	-18.6%	12.9%	/	3.1%	/
COc1ccc(C(=O)c2cnc3ccccc3c2-c2ccccc2)cc1	?	12.6µM*	?	/	-41.3%	/
COc1ccc(NC(=O)CCNS(=O)(=O)c2ccccc2F)cc1S(=O)(=O)N1CCOCC1	/	6.1%	/	/	/	/
Clc1ccc(Nc2ccc(Cl)nn2)cc1	34.7%	-4.5%	3.9%	-7.7%	-3.0%	2.4%
COc1ccc2cc3cc(C(=O)NC(C)C)oc3nc2c1	2.94µM*	2.2%	/	/	-14.9%	/
Clc1ccc(CNc2ncnc3[nH]ncc23)cc1Cl	/	-18.7%	/	10µM*	/	11.2µM*
NCCCS(=O)(=O)O	4.6%	5.62µM*!	8.2%	-14.3%	-5.3%	-13.3%
Cn1c(C(=O)OC(C(=O)NC(C)(C)C)c2cccnc2)cc2sccc21 (stereo unspecified)	24.8%	6.8%	-13.7%	-20.7%	6.0%	-20.4%
Cc1cc(NC(=O)c2ccc(Cl)cc2Cl)no1	3.7µM*	-9.7%	171.0%	/	12.7%	/
CCn1c2ccccc2c2cc(CNCCCN3CCOCC3)ccc21	3.6%	?	?	/	-11.5%	/
Cn1nccc1C(=O)N1CCC2(CC1)OCCO2	5.8%	5.7%	3.3%	4.9%	0.7%	-0.7%
CCCn1c(SCC(=O)Nc2cccc(Cl)c2Cl)n[nH]c1=O	-29.5%	25.1%	-4.9%	-3.0%	/	-13.1%
CCN1CCN(C(=O)C2CCCN(c3ncnc4c3nc3n4CCCCC3)C2)CC1 (stereo unspecified)	10.4µM*	5.6%	?	-14.0%	20.8%	-14.6%
Cc1nonc1CN(C)C(=O)CC1C(=O)NCCN1Cc1ccccc1C(F)(F)F (stereo unspecified)	13.5%	2.2%	-15.7%	-2.1%	3.3%	i
CC(C)Cn1c(N)c(C(=O)CSc2ccc3c(c2)OCCO3)c(=O)n(C)c1=O	62.7%	2µM*	3.7%	/	-0.6%	/
COc1ccc(-n2c(O)c(C(C)=NC3CC3)c(=O)[nH]c2=O)cc1	/	-0.4%	17.5%	-22.2%	?	/
CCCCCCN(C(=O)CCl)c1ccccc1	?	5.01µM*	?	/	1.1%	/
COc1cc(OC)cc(N(C(=O)c2ccco2)C(C(=O)NC2CCCC2)c2ccc(N(C)C)cc2)c1 (stereo unspecified)	?	-24.8%	11.7µM*	-7.4%	-7.9%	/
CC(=O)NC(c1cccc(F)c1)c1nc(-c2ccc3ccccc3c2)cs1 (stereo unspecified)	/	/	/	-7.8%	/	-6.0%
Cc1cc(NC(=O)c2c(F)cccc2F)n(-c2nc3ccccc3[nH]2)n1	-94.1%	35.5µM*	7.38µM*	/	1.4%	/
COc1cccc(/C=N/NC(=O)c2c(C)nc3ccc(Br)cn23)c1O	0.5%	4.47µM*	11.7µM*	/	/	/

From PubChem
